Data reported in PubChem BioAssay AID588497 (NMMLSC, 2011).
Among all 360,000 compounds or so, about 780 (0.22%) were called active. Another 4% or so got no clear call; they are omitted. What follows is part of a selection rich in actives, with near analogues and random picks from the rest. Values without a mark were called inactive. Rule as the data show it: active = inhibition above about 35% (passing the limit was not always enough); inconclusive = no clear call, values can overlap the other calls.

What follows are compounds tested on Botulinum neurotoxin type F light chain protease (Clostridium botulinum) (assay: BoNT/F light chain protease inhibitors, primary screen, biochemical, flow cytometry, MLPCN library (AID 588497; also: plate controls were buffer without enzyme for full effect and enzyme alone for no effect)). Conditions: Multiplex microsphere protease cleavage assay, at 10 µM, active compounds read high.

For `c1ccc2c(c1)CCc1snnc1-2`, the inhibition was 40.3% (active).
With `CN(C)c1ccc(/C=C2\NC(=S)N(Cc3ccccc3)C2=O)cc1` the inhibition was 35.7% (active).
For `Cn1c(Nc2ccccc2)cc(=O)n(C)c1=O`, the inhibition was 35.2% (active).
With `CC1CCc2c(sc3nc4n(c(=O)c23)CCS4)C1` (stereo unspecified) the inhibition was 43.2% (active).
For `Nc1ccccc1Sc1cc(Cl)nnc1Cl`, the inhibition was 82.9% (active).

In order of falling inhibition:
1. Cc1cc(=O)n(C)c(=O)n1CCCNc1ccccc1  6.9%
2. CN(C)c1ccc(C=C2C(=O)OC3(CCCC3)OC2=O)cc1  6.6%
3. C=CCC[C@@H](CCCCC)OC(=O)/C=C/[C@@H](O)[C@H](O)C[C@H](O)CC=C  4.2%
4. CC(=O)Nc1cc(-c2cccc(CO)c2)cn2c(-c3cccc(C(F)(F)F)c3)cnc12  0.9%
5. CC1CN(Cc2ccccc2)C(=S)NC1=O (stereo unspecified)  0.1%
6. CC(C)Oc1ccc(C(=O)Nc2cc(=O)n(C)c(=O)n2C)cc1  -0.5%
7. O=C1Nc2ccccc2NC(c2ccc3c(c2)OCO3)=C1N(Cc1ccc(F)cc1)C(=O)c1ccco1  -0.6%
8. C=CCn1c(SCc2c(C)noc2C)nc2sc3c(c2c1=O)CCC(C)C3 (stereo unspecified)  -1.6%
9. CCCn1nnc2sc3c(c2c1=O)CCC(C)C3 (stereo unspecified)  -1.8%
10. O=C(NC(c1ccc(Cl)cc1)c1cnccn1)C1CCN(Cc2ccc(Cl)cc2)CC1 (stereo unspecified)  -2.2%
11. O=C1NC[C@H](Cc2ccc(O)cc2)N(C[C@H]2CCCN2C[C@H](Cc2ccccc2)N2C[C@H](Cc3ccccc3)N(CCc3ccccc3)C(=O)C2=O)C1=O  -3.4%
12. Cc1nn(C)c(C)c1Sc1ccccc1N  -4.3%
13. Cc1ccc(CC2(C)C(=O)Nc3ccc(OC(F)(F)F)cc32)cc1 (stereo unspecified)  -5%
14. CC(=O)c1cccc(-c2cnc3c(NC=O)cc(-c4ccccc4Oc4ccccc4)cn23)c1  -5.9%
15. Cc1nc2c(OCc3ccc(Cl)cc3Cl)cccn2c1N(C)CC1CC1  -6%
16. COc1ccc(C(c2nnnn2C2CCCC2)N2CCN(C/C=C/c3ccccc3)CC2)cc1 (stereo unspecified)  -6.6%
17. C=CCN(CC=C)S(=O)(=O)c1ccc(C(=O)Nc2nc3c(s2)CCc2ccccc2-3)cc1  -8.2%
18. O=C(c1snnc1-c1ccccc1)N1CCOCC1  -9%
19. COc1ccc(CC(N)c2csc(NC(=O)Nc3ccc(C(C)C)cc3)n2)cc1 (stereo unspecified)  -11.1%
20. CC(C)Nc1nc(NCCOc2ccccc2Cl)c2sccc2n1  -12.7%
21. NC(Cc1ccc(F)cc1)c1csc(Nc2nncc3ccccc23)n1 (stereo unspecified)  -21.6%
